Shown are actives, neighbours in structure and some others; about 12% of the full set was active somewhere.
JMJD2A Tudor inh = JMJD2A Tudor domain (human) inhibition | O75164 | AlphaScreen JMJD2A-Tudor / H3K4me3 peptide binding | Potency, µM (titrated, usually from 114 µM), for inactives: at the highest dose activity change, negative = inhibition, hits mostly inhibitors | 390,000 tested, 4.4% active | AID 504339; note: % is set by controls: 0 for no effect and ±100 for the full control effect; nearly all actives have a fitted effect of over 50% in size
G9a block = inhibitors of human histone lysine methyltransferase G9a; G9a H3K9 monomethylation, AlphaScreen, 2 h; Potency, µM (titrated, usually from 102 µM), for inactives: at the highest dose activity, negative = inhibition, actives largely listed as inhibitors; 350,000 tested, 8.8% active; AID 504332; note: % is set by controls: 0 for no effect and ±100 for the full control effect; nearly all actives have a fitted effect of over 75% in size
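G9a (20 nM) preincubated 15 min RT with compounds, then 500 nM biotinylated H3K9 peptide and 20 uM SAM added; 2 h RT reaction. Monomethyl-H3K9 product detected by AlphaScreen with anti-H3K9me1 antibody, streptavidin donor and anti-rabbit IgG acceptor beads.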
HP1b chromo inh = inhibitors of HP1-beta chromodomain binding to methylated histone tails; P83916; AlphaScreen HP1-beta / biotin-H3K9me3 peptide binding; Potency, µM (doses to about 114 µM), for inactives: at the top dose activity change, negative = inhibition, most hits filed as inhibitors; 390,000 tested, 0.56% active; AID 540317; note: nearly all actives have a fitted effect of over 70% in size
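Compound inhibition of the preformed complex between 50 nM HP1-beta and 50 nM biotinylated H3K9me3 peptide was read by AlphaScreen. Buffer was PBS pH 7.4 with 0.01% Tween-20. Incubations ran 30 min at room temperature, with 10 ug/mL donor/acceptor beads.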
L3MBTL1 inh = inhibitors of human L3MBTL1; Q9Y468; AlphaScreen L3MBTL1–H3K9me1 peptide binding; Potency, µM (highest dose often 57.1 µM), for the others: at the top dose activity, negative = inhibition, usual class: inhibitors; 230,000 tested, 0.66% active; AID 485360; note: % is set by controls: 0 for no effect and ±100 for the full control effect; nearly all actives have a fitted effect of over 60% in size
Target sequence (Q9Y468 whole entry, looked up): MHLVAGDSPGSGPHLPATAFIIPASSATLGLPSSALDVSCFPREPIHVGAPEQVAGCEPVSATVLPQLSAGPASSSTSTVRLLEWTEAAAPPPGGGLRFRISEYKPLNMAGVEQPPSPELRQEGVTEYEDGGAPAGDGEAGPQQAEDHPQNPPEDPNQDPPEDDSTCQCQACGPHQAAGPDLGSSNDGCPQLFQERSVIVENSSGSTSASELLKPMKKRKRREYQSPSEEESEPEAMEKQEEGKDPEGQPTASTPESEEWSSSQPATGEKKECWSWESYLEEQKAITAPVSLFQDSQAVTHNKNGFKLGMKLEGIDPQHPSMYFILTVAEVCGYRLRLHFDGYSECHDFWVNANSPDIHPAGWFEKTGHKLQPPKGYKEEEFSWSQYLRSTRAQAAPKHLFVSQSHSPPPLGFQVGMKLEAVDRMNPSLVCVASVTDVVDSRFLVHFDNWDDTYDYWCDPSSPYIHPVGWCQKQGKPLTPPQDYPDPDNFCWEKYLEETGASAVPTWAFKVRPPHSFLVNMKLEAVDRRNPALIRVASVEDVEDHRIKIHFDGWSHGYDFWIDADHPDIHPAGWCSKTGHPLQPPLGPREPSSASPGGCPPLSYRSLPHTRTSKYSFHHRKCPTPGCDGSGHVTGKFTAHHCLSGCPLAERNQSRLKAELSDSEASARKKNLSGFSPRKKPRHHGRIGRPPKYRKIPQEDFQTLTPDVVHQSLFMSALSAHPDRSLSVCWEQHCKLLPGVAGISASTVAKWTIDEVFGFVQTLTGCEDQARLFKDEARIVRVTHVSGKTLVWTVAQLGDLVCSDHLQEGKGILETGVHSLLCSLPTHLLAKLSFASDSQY
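Read-out is AlphaScreen signal from streptavidin donor and nickel chelate acceptor beads (10 ug/mL final each) bridging L3MBTL1 (50 nM) and biotinylated K9-monomethylated H3(1-15) peptide (75 nM), after 30 min compound exposure at room temperature.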
Sfp inh = Sfp phosphopantetheinyl transferase inhibition; Biochemical Sfp PPTase activity, qHTS; Potency, µM, inactives show largest response in the series, negative = inhibition, most hits filed as inhibitors; 310,000 tested, 3.5% active;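 note: the enzyme is Sfp with the accession as filed and its product quenches rhodamine fluorescence; 0% = enzyme reaction without inhibitor and -100% = no enzyme wells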
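Sfp 15 nM + cpd, 15 min RT; start w/ rhodamine-CoA 5 uM, BHQ-2-YbbR 12.5 uM (final); 50 mM Hepes pH 7.6, 10 mM MgCl2, 0.01% NP-40, 0.01% BSA; read 525/598 nm at 0 and 30 min.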
BAZ2B inh = inhibitors of human BAZ2B bromodomain; AlphaScreen BAZ2B-H3K14Ac peptide displacement; Potency, µM (doses to about 114 µM), without a hit: top-dose activity change, negative = inhibition, usual class: inhibitors; 360,000 tested, 4.4% active; AID 504333; note: % is set by controls: 0 for no effect and ±100 for the full control effect; nearly all actives have a fitted effect of over 60% in size
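BAZ2B (50 nM) with biotin-H3(5-23)K14Ac peptide (50 nM) in PBS pH 7.4, 0.01% Tween-20, preformed 30 min, then compound 30 min at room temperature; top concentration 110uM. AlphaScreen streptavidin donor/nickel chelate acceptor beads (10 ug/mL final), 20 min dark, signal read.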
Starred values were filed as active, the others as inactive; ? = inconclusive; / = not tested or not shown; [ ] = remark or other dose. Calls come from the whole dose curve; as a rule, active = well fitted curve in the direction sought with a large enough effect; inconclusive = small, poorly fitted or top-dose-only effect, or another doubt; inactive = no such curve, though single readings can be large; an effect the other way counts as inactive or inconclusive. Potency is the fitted concentration of half-maximal effect.

SMILES	JMJD2A Tudor inh	G9a block	HP1b chromo inh	L3MBTL1 inh	Sfp inh	BAZ2B inh
COc1ccc(NC(=O)COC(=O)c2ccccc2SCC(=O)N2CCCC2)cc1	3.9%	39.8µM*	28.9%	9.8%	/	4.0%
CCOC(=O)c1c(C)[nH]c(C)c1C(=O)CSc1nnc(-c2ccncc2)n1C	?	?	29.1%	-12.5%	-3.3%	-8.3%
C/C(=N\Nc1cccc(C(F)(F)F)c1)c1ccc(O)cc1	44.7µM*	8.91µM*	?	-15.5%	-5.4%	?
CCOC(=O)c1cccc(NC(=O)c2cnc(N3CCCCC3)c3ccccc23)c1	10.3%	22.8%[59 µM]	34.9%[57 µM]	/	/	-2.7%
Cc1occc1C(=O)Nc1ccc(S(N)(=O)=O)cc1	22.4µM*	/	?	-20.2%	-6.7%	-12.6%
COc1ccccc1CNC(=O)COC(=O)Cc1ccc(F)cc1	-9.8%	-3.8%	3.2%	-4.9%	/	-4.1%
Cc1ccc(-n2c(-c3ccco3)nc3c(cnn3-c3ccc(C)cc3)c2=O)cc1	-20.0%	-31.7%[59 µM]	13.5%	/	3.4%	2.2%
O=C(CCC(=O)N1CCOc2ccccc21)NCCN1CCOCC1	-9.5%	18.6%	19.4%	7.9%	5.8%	13.5%
Brc1c(CSc2nncn2-c2ccccc2)nc2ncccn12	-1.9%	56.2µM*	15.3%	-8.4%	15.3%	-36.1%
O=S(=O)(c1ccccc1)N1CCN(Cc2cccc(Br)c2)CC1	28.2µM*	/	?	/	/	/
Cc1cc(C)cc(-n2ccn3c(CC(C)(C)CC(=O)O)nnc3c2=O)c1	-11.9%	-2.0%[59 µM]	24.5%	/	/	-0.1%
COc1ccc(C2N(c3ccc4c(c3)OCCO4)C(=O)C2(F)F)cc1OC (stereo not drawn)	-30.3%	11.4%	25.5%	/	-2.5%	-30.9%
CCOC(=O)N1CCC(Nc2c(NCCCN(CC)c3cccc(C)c3)c(=O)c2=O)CC1	?	50.1µM*	-8.1%	/	3.1%	?
Clc1ccc([C@H](Cn2ccnc2)OCc2c(Cl)cccc2Cl)c(Cl)c1	/	-30.3%[21.5 µM]	/	/	1.8%	/
Cc1ccc(N=Nc2c(C)[nH]n(C(N)=S)c2=O)cc1C	-8.9%	2.1%[59 µM]	2.4%	1.7%	-20.5%	7.3%
O=C(NNS(=O)(=O)c1ccccc1)c1cccnc1	-11.0%[11.4 µM]	22.4%[59 µM]	12.5%	-4.1%	-5.6%	-17.4%
O=C1C(=Cc2cccs2)Oc2ccccc21	-30.3%	/	6.9%[57 µM]	/	/	/
Cc1cc(C)c2sc(N(CCN(C)C)C(=O)c3cc(Cl)sc3Cl)nc2c1	?	44.7µM*	4.7%	/	-11.3%	/
Cc1nc2cc(N3CCOCC3)c(NC(=O)C3CC3)cc2c(=O)n1Cc1ccccc1	?	50.1µM*	10.8%	3.2%	-3.5%	?
O=C1C(=O)N(CCN2CCOCC2)C(c2ccc(Cl)c(Cl)c2)/C1=C(/O)c1ccc2c(c1)OCO2 (stereo not drawn)	-18.5%	?	25.4%	/	8.1%	-32.5%
CCCNC(=S)Nc1ccc(CC(=O)OC)cc1	-6.2%	-19.9%	8.1%	1.6%	-4.1%	6.9%
COc1ccc2nc(N(CCN(C)C)C(=O)c3ccc4c(c3)OCCO4)sc2c1	-31.9%	/	7.5%	/	6.5%	?
COCCn1cc(C(=O)NCc2cccs2)c2c3ccccc3n(C)c2c1=O	-14.1%	50.1µM*	11.9%	5.1%	-13.1%	6.2%
COC(=O)N/N=C/c1ccc(-c2ccc(C)c(Cl)c2)o1	-18.8%	-10.8%[59 µM]	-3.0%	-15.4%	5.7%	1.8%
COc1ccc(N2CCN(C(=O)Cc3ccc(C)cc3)CC2)cc1	-29.7%	70.8µM*	4.0%	-10.0%	-7.1%	-32.6%
Cc1ccc(OCCN2CCCC2)cc1	17.8µM*	22.4µM*	?	/	3.5%	-38.7%

Screening data deposited in PubChem by National Center for Advancing Translational Sciences (NCATS).
